From PubChem BioAssay (NCATS) come the findings set out here.

“And” between values parts separate entries of the source, which are not always exact repeats. Equal entries are not always repeated. Results filed as inconclusive are left out. The source made the active and inactive calls. Unless noted, the call rests on the fitted dose curve; in most records, active means well fitted curve in the direction sought with a large enough effect; inconclusive means small, poorly fitted or top-dose-only effect, or another doubt; inactive means no such curve, though single readings can be large; an effect the other way counts as inactive or inconclusive.

In assay [1] the target is Rap guanine nucleotide exchange factor 3 (Homo sapiens) (UniProt O95398). In words: Confirmatory qHTS for antagonist of cAMP-regulated guanine nucleotide exchange factor 3 (EPAC1) (AID 1645880). Further: nearly all actives have a fitted effect of over 55% in size. Further: potency means the concentration at half of the fitted maximal effect. In short, it runs like this: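 Nucleotide exchange uses 100 nM EPAC1, 250 nM RAP1B-BODIPY-GDP and 50 uM GDP, with compounds in a concentration-titration series. After 5 min at room temperature, fluorescence (480 nm ex/540 nm em) is read every 5 min for 30 min. Data are normalized to control ATA and DMSO.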
(qHTS replaces the single test concentration by a dilution series.)

The target is the same in assay [2]. In words: Confirmatory qHTS for agonist of cAMP-regulated guanine nucleotide exchange factor 3 (EPAC1) (AID 1645881).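 Further: EPAC1 catalysed release of BODIPY-GDP from Rap1B seen as fluorescence loss; 100% = effect of cAMP agonist control; nearly all actives have a fitted effect of over 75% in size.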
Assay [3] deals with Rap guanine nucleotide exchange factor 4 (Homo sapiens) (UniProt Q8WZA2). In words: Confirmatory qHTS for agonist of cAMP-regulated guanine nucleotide exchange factor 4 (EPAC2) (AID 1645884). Further: on the % scale 0 is the no-effect control and ±100 the full control effect; nearly all actives have a fitted effect of over 65% in size.
Assay [4] has the same target. In words: Confirmatory qHTS for antagonist of cAMP-regulated guanine nucleotide exchange factor 4 (EPAC2) (AID 1645885). Further: nearly all actives have a fitted effect of over 25% in size.
Assay [5] has as its target Rap guanine nucleotide exchange factor 3 (Homo sapiens) (UniProt O95398). The assay can be described thus: Counterscreen qHTS for antagonist of cAMP-regulated guanine nucleotide exchange factor 3 (EPAC1) (AID 1645888).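 Further: fluorescence loss as bound BODIPY-GDP is released from Rap1B; % of control where 0% means no effect.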 In a few lines:
(§1)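 Rap1B–BODIPY-GDP (250 nM) with 50 uM GDP; compounds pin-transferred to 9.74 nM–152 uM final (activator) or from 7.32 nM upwards (inhibitor). Fluorescence Ex/Em 480/540 nm read at 5 and 30 min, then after adding cAMP or buffer, at room temperature.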
A general note: Counterscreens check selectivity or assay interference.

Assay [6] has the same target. The assay can be described thus: Counterscreen qHTS for agonist of cAMP-regulated guanine nucleotide exchange factor 3 (EPAC1) (AID 1645889). Further: % of control where 0% means no effect; nearly all actives have a fitted effect of over 40% in size. In short, it runs like this: as §1
The target in assay [7] is Cytochrome P450 3A4 (Homo sapiens) (UniProt P08684). In words: qHTS Assay for Inhibitors and Substrates of Cytochrome P450 3A4 (AID 884). Further: on the % scale 0 is the no-effect control and ±100 the full control effect; nearly all actives have a fitted effect of over 50% in size. In short, it runs like this: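 20 nM human CYP3A4 with 25 uM Luciferin-PPXE (at KM) in 200 mM KPO4, preincubated 10 min with compound; NADPH regeneration started a 60 min RT reaction. Luciferin detected by luminescence, normalized to 57 uM ketoconazole as full inhibition.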

Assay [8] in a line: Confirmation and Secondary Assay for Modulators of Hemoglobin Beta Chain Splicing at IVS2 705 locus (AID 930).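 Further: HeLa cells stably expressing the EGFP-705 splicing reporter; GFP fluorescence per well restored by corrected splicing of the IVS2-705 intron in EGFP; % of control where 0% means no effect.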 In a few lines:
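Stable HeLa line with EGFP disrupted by mutant beta-globin intron 2 (705). Overnight attachment, then 2 days of compound at 37C, 5% CO2. Signal: peak GFP intensity summed over objects 5-250 µm.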

In assay [9] the target is Ubiquitin carboxyl-terminal hydrolase 1 (Homo sapiens) (UniProt O94782). The assay can be described thus: Inhibitors of USP1/UAF1: Pilot qHTS (AID 504865).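 Further: rhodamine fluorescence freed from ubiquitin-rhodamine substrate followed over time; top concentration of the series differs between compounds; on the % scale 0 is the no-effect control and ±100 the full control effect; nearly all actives have a fitted effect of over 35% in size.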 In a few lines:
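USP1/UAF1 complex (1nM) preincubated with compound 15 min at room temperature, then Ub-Rho substrate (150nM final) added. Fluorescence read kinetically at 480/540 nm, 6 reads every 60 seconds. Buffer: 50mM HEPES pH 7.8, 0.5mM EDTA, 0.1 mg/ml BSA, 1mM TCEP, 0.01% Tween-20.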

Assay [10] is described as follows: Confirmation and Secondary Assay for Modulators of Hemoglobin Beta Chain Splicing at IVS2 654 locus (AID 910).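 Further: HeLa cells stably carrying EGFP split by mutant beta-globin IVS2-654 intron; % of control where 0% means no effect.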 In a few lines: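 HeLa cells stably expressing EGFP interrupted by β-globin IVS2-654 intron, seeded overnight in Opti-MEM/2% FCS, then treated 2 days at 37 °C. Restored splicing read as total peak GFP intensity per well by laser scanning cytometry (488 nm excitation, 500–520 nm emission); 500 nM antisense PNA as control.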

Assay [11] can be described thus: AP1 Signaling Pathway (AID 357; active means well fitted curve in either direction with a large enough effect, not every such curve was filed as active;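 further: ME-180 reporter cells stimulated with EGF at its EC50 level; on the % scale 0 is the no-effect control and ±100 the full control effect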). In short, it runs like this:
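In this screen, ME-180 cells in Opti-MEM with 0.5% dialyzed FBS received EC50 EGF and compound titrations for 5 h. AP-1 reporter beta-lactamase was detected via CCF4 ratio, giving AC50 for positive and negative modulators.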

For assay [12], the target named is Cytochrome P450 1A2 (Homo sapiens) (UniProt P05177). In words: p450-cyp1a2 (AID 410; calls by dose curve;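 further: -100% = full effect of reference inhibitor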). In a few lines: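 Inhibition was calculated relative to 57 uM furafylline (full inhibition). The reaction used human CYP1A2 at 20nM with Luciferin-ME at its Km, 100uM, driven by an NADPH-regenerating system for 60 min at room temperature.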
Assay [13] is described as follows: NFAT Signaling Pathway (AID 444; active means well fitted curve in either direction with a large enough effect, not every such curve was filed as active;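 further: carbachol stimulus at about its EC50 of 1 µM final; on the % scale 0 is the no-effect control and ±100 the full control effect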). Conditions: Jurkat NFAT-bla M1, carbachol, beta-lactamase ratio, 5 h. In short, it runs like this: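 Jurkat cells with NFAT-driven β-lactamase reporter and co-expressed M1 receptor, stimulated with carbachol (final 1 uM, ~EC50), compound titration, 5 h at 37 °C. CCF4 loaded 1 h at RT; 460/530 nm ratio gave %activity and AC50.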

For assay [14], the target named is Glucocorticoid receptor (Homo sapiens) (UniProt P04150). The assay can be described thus: GR-GFP Redistribution (AID 450;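 active means compounds whose dose series gives a full or clear partial fitted curve of increased nuclear translocation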; further: potency means the concentration at half of the fitted maximal effect). The settings on record: U2OS GR-GFP nuclear translocation, laser cytometry, 2 h.
Assay [15] has the same target. In words: GR-EFC Redistribution (AID 451; calls by dose curve; further: potency means the concentration at half of the fitted maximal effect). Conditions: CHO-K1 GR-EFC translocation, beta-gal luminescence, 2 h. In short, it runs like this:
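CHO-K1 cells expressing nuclear EA and GR-ED fragments of b-gal; compounds titrated up to 46 uM final, 2 h at 37 C. GR nuclear translocation read as complemented b-gal luminescence after 1 h RT detection.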

In assay [16] the target is Mitogen-activated protein kinase 10 (Mus musculus) (UniProt Q61831). In words: JNK3 AlphaScreen Assay (AID 530; active means well fitted curve in either direction with a large enough effect, not every such curve was filed as active;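 further: kinase came from lysate of stimulated human HepG2 cells; signal reports phosphorylation of biotinylated GST-cJun 1-79 at Ser73 with 10 µM ATP; on the % scale 0 is the no-effect control and ±100 the full control effect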). In short, it runs like this: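 qHTS format: compounds tested as titrations against IL-1beta/TNF-alpha-activated HepG2 lysate JNK3 with biotin-GST-cJun substrate and 10 uM ATP at room temperature. Loss of anti-phospho-cJun AlphaScreen signal indicates inhibition.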
(Bead proximity is the source of the signal in Alpha formats.)

Assay [17] has as its target 3',5'-cyclic-AMP phosphodiesterase 4B (Homo sapiens) (UniProt Q07343). The assay can be described thus: qHTS Assay for Inhibitors of PDE-IV (AID 607; active means well fitted activation curve with a large enough effect in the main read-out, with a control signal flat, not every such curve was filed as active; further: % of control where 0% means no effect). In a few lines:
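ACTOne HEK293 cells carry a modified cAMP-gated CNG channel and express endogenous PDE4; plated 1000 cells/well, compounds up to 22.9 uM final. Membrane-potential dye fluorescence (ex 535/em 590) was read; parental cells received 10 uM forskolin + 100 uM RO 20-1724.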

The target in assay [18] is Glutathione peroxidase 1 (Homo sapiens) (UniProt P07203). In words: Primary qHTS Assay for Inhibitors of Recombinant Selenoprotein Glutathione Peroxidase 1 (GPX1) (AID 1845191). Further: nearly all actives have a fitted effect of over 65% in size. In short, it runs like this: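 GR-coupled assay: compounds preincubated 30 min at room temperature with GPX1, then reaction started with CHP; final 10 nM GPX1, 1 mM GSH, 0.5 mM CHP, 0.5 mM NADPH, 100 nM GR, 0.01% BSA, pH 7.5 Tris buffer. NADPH fluorescence (340/450 nm) read at 0 and 15 min.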

A short description of assay [19]: qHTS drug screen for cell cycle checkpoint inhibitors in PARPi-resistant BRCA-mutant ovarian cancer cell lines. (AID 1963452; calls by dose curve). The settings on record: PEO1/OlaR viability, CellTiter-Glo luminescence, 96 h, stronger effect = lower value. In a few lines: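 PEO1, PEO4 and PEO1/OlaR ovarian cancer cells, 600 per well, exposed 96 h at 37C to a dilution series. Viability read by CellTiter-Glo luminescence, normalized to DMSO and empty wells; activity summarized as Z-AUC.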

Assay [20] can be described thus: Stat Signaling Pathway (AID 446; active means well fitted curve in either direction with a large enough effect, not every such curve was filed as active;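 further: ME-180 cervical cancer cells given 40 pM IL-6 alongside compound; SIE-controlled beta-lactamase reporter measured as 460/530 nm FRET emission ratio; on the % scale 0 is the no-effect control and ±100 the full control effect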). In short, it runs like this: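 ME-180 SIE-bla cells; overnight plating; cpd + IL-6 40 pM, 5 h, 37 C; LiveBLAzer 2.5 h RT; 460/530 nm emission ratio. Normalized to 300 pM IL-6 and 125 nM JAK inhibitor controls.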
Assay [21] concerns the target Phospholipid hydroperoxide glutathione peroxidase GPX4 (Homo sapiens) (UniProt P36969). In words: Primary qHTS Assay for Inhibitors of Recombinant Selenoprotein Glutathione Peroxidase 4 (GPX4) (AID 1845192). Further: on the % scale 0 is the no-effect control and ±100 the full control effect; nearly all actives have a fitted effect of over 65% in size. In short, it runs like this: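 GR-coupled assay: recombinant GPX4 preincubated 30 min with compound at room temperature; final 200 nM GPX4, 1 mM GSH, 0.5 mM cumene hydroperoxide, 0.5 mM NADPH, 100 nM GR, 0.01% BSA, pH 7.5 Tris. NADPH fluorescence (340/450 nm) read at 0 and 15 min.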

Where [22] appears, read: measured here: PEO1 parental Z-AUC.

Chain of Cytochrome P450 3A4 (Homo sapiens) (P08684 whole entry, looked up): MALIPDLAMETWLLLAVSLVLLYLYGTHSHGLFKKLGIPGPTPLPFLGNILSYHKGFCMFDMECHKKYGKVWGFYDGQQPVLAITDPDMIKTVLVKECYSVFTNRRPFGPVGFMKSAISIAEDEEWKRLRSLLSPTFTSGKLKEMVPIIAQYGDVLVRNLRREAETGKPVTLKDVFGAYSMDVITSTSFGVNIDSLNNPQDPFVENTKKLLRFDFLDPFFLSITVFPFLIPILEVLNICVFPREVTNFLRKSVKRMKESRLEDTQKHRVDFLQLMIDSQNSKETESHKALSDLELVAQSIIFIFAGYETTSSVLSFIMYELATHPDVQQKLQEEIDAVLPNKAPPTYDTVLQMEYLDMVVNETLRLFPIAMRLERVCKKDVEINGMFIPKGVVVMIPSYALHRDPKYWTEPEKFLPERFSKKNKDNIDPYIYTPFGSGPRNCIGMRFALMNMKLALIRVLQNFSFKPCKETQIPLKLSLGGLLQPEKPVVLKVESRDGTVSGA
Chain of 3',5'-cyclic-AMP phosphodiesterase 4B (Homo sapiens) (Q07343 whole entry, looked up): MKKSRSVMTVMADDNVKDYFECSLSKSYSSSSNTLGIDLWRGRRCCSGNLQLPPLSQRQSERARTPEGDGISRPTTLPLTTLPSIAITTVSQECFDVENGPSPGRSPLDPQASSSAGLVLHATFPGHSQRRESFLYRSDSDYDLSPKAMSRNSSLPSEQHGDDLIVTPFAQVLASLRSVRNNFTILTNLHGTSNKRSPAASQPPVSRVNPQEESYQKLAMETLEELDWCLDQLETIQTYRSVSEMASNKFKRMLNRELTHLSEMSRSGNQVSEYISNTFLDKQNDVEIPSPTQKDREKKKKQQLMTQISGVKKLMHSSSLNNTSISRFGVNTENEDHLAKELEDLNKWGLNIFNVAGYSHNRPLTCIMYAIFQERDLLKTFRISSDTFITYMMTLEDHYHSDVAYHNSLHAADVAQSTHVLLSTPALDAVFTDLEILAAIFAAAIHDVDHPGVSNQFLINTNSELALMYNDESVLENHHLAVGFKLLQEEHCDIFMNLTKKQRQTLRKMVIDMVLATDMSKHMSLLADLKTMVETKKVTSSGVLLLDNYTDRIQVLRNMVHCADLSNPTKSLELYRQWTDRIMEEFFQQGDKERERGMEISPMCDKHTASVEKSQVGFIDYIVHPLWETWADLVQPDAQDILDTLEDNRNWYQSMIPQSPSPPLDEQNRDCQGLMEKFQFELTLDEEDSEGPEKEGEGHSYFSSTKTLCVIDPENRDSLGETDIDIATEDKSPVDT
Chain of Glucocorticoid receptor (Homo sapiens) (P04150 whole entry, looked up): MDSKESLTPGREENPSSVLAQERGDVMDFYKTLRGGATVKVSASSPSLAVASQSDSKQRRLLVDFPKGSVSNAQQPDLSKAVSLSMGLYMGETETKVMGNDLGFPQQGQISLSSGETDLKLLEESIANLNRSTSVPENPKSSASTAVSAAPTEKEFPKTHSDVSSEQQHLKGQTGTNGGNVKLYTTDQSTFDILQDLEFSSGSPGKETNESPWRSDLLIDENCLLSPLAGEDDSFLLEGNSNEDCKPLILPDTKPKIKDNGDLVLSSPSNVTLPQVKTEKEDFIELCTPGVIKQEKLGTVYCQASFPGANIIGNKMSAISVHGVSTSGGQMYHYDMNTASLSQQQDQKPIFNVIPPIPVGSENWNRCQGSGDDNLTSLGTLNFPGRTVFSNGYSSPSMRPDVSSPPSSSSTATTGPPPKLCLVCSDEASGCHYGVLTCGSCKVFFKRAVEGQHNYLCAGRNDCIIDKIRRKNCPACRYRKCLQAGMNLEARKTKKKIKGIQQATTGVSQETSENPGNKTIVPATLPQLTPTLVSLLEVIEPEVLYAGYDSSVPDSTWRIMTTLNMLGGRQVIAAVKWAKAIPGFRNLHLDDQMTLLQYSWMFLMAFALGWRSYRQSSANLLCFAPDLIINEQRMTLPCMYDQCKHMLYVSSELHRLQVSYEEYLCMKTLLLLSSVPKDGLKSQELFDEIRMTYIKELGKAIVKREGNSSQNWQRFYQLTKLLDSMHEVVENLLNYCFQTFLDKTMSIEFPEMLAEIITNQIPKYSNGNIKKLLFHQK
Chain of Rap guanine nucleotide exchange factor 4 (Homo sapiens) (Q8WZA2 whole entry, looked up): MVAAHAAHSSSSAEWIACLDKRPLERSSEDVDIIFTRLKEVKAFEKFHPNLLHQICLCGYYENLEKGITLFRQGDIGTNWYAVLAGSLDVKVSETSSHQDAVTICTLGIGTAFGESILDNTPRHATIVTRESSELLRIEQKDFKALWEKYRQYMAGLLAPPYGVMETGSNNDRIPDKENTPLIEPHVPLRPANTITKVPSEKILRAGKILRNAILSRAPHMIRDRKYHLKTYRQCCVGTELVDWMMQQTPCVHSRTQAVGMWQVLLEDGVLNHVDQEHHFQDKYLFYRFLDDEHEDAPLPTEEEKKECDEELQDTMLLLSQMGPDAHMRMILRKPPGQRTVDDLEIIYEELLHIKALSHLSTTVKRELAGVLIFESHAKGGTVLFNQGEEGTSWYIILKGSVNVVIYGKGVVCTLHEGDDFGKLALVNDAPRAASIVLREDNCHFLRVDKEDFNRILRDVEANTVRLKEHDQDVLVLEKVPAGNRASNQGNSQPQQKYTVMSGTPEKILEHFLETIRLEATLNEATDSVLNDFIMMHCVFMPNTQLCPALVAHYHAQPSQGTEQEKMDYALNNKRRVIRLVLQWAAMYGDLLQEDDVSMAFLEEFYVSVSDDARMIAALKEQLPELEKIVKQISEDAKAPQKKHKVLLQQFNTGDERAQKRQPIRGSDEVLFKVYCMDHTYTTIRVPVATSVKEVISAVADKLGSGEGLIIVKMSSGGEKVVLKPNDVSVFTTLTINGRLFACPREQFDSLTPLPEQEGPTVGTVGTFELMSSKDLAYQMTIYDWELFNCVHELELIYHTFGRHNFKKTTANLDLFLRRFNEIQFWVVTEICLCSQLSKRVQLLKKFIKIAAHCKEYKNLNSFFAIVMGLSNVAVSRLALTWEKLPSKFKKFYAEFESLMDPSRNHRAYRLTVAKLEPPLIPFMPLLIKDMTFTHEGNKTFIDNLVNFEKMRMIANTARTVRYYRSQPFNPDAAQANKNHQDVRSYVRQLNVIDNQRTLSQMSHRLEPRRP
Chain of Ubiquitin carboxyl-terminal hydrolase 1 (Homo sapiens) (O94782 whole entry, looked up): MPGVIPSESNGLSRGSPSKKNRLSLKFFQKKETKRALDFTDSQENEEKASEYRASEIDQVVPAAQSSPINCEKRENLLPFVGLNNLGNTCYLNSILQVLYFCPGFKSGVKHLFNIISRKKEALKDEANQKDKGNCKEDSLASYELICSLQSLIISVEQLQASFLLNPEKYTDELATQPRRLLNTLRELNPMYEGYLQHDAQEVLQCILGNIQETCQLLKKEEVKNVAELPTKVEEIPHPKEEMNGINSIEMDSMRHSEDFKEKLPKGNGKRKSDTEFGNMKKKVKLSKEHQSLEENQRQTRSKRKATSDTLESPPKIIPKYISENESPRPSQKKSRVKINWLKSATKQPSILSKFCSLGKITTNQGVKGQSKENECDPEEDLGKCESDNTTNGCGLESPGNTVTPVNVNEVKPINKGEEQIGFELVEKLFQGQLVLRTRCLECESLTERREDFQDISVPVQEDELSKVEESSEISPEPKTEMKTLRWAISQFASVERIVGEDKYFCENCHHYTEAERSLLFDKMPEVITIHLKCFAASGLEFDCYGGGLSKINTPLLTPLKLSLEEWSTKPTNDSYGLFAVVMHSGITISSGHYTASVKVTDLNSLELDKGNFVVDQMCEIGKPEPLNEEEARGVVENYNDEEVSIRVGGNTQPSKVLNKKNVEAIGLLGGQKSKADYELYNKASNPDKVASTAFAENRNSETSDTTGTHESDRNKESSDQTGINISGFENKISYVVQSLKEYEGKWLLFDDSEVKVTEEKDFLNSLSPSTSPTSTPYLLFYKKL
Chain of Rap guanine nucleotide exchange factor 3 (Homo sapiens) (O95398 whole entry, looked up): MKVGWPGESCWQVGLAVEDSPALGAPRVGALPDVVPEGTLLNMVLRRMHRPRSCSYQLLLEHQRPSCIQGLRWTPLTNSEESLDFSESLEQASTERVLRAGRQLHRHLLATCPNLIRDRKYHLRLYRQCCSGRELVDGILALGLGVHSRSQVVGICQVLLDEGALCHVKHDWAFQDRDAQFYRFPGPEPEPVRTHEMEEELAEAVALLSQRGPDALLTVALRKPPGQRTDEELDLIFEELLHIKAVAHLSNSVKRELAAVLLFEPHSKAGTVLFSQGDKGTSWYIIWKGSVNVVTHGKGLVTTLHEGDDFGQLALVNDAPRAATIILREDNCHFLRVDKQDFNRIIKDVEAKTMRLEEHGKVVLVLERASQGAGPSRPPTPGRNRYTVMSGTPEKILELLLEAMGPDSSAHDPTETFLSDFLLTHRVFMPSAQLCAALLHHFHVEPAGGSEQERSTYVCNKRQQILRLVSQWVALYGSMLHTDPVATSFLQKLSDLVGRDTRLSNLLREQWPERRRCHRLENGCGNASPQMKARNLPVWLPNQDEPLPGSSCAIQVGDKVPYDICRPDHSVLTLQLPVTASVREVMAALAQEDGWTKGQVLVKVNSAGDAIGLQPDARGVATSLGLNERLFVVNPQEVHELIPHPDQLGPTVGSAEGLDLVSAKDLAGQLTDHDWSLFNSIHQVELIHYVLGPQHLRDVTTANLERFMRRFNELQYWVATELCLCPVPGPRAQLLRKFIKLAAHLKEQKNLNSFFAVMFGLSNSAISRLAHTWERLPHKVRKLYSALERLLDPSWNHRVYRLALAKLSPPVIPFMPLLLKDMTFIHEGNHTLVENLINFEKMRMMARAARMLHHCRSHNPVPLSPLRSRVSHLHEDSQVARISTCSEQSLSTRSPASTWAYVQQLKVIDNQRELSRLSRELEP
Chain of Glutathione peroxidase 1 (Homo sapiens) (P07203 whole entry, looked up): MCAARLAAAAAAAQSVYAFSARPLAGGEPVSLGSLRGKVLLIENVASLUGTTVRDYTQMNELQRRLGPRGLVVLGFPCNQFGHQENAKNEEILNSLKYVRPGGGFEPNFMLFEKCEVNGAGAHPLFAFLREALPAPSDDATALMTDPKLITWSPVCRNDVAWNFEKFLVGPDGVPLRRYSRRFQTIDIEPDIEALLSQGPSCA

Turning to `CCCCN1C(=O)C(O)(c2c[nH]c3ccccc23)c2cc(Br)ccc21` (centres undefined), the Potency result in assay [1], in assay [2], in [3], in [4], in assay [5] and in assay [6] was “inactive” each time.
In the case of `Nc1ccc2ccccc2c1C(=O)c1ccccc1`, the Potency entry in assay [1], in assay [2], in [3], in assay [4], in assay [5] and in [6] was “inactive” throughout.
For `CN(CC(=O)Nc1cccc(F)c1)C(=O)CN1c2cccc3cccc(c23)S1(=O)=O`, the Potency in [1] was 75.7 µM (active). Further, the Potency entry in [2], in assay [3], in [4], in assay [5] and in assay [6] was “inactive” each time.
As to `Cc1ccc(N(CCC#N)C(=O)COC(=O)c2ccccc2SCC(=O)N2CCCC2)cc1`, the Potency entry in assay [2], in assay [3], in [4] and in assay [5] was “inactive” each time.
For the molecule `CCc1ccc(/C=C2\SC(=S)N(CCC(=O)Nc3cc(C)on3)C2=O)cc1`, the Potency result in [1], in assay [2], in assay [3], in [4], in assay [5] and in assay [6] was “inactive” throughout.
Regarding `CC(=O)Oc1cc(-c2coc3cc(OC(C)=O)c(OC(C)=O)c(OC(C)=O)c3c2=O)cc(OC(C)=O)c1OC(C)=O`, the Potency entry in assay [7], in assay [8] and in assay [9] was “inactive” throughout.
On to `Nc1nc2[nH]c(=O)[nH]c2c(=O)[nH]1`, for which the Potency result in assay [7], in [10], in assay [8] and in [9] was “inactive” each time.
Consider `C[C@H](N)CCCC(C)(C)O`, for which the call in assay [11] and in assay [17] was inactive. Further, the Potency result in [12], in assay [16] and in assay [9] was “inactive” throughout. Further, in [13] (at 17.2 µM (top of the series) unless noted), the activity change, negative = inhibition was -3.85% (inactive). Moreover, the Potency in assay [14] and in [15] was > 20.6 µM (inactive) in each case.
With `Cc1cc(C)c(OCC(=O)Nc2ccccc2N2CCCCC2)c(C)c1`, the Potency entry in assay [2], in assay [3], in [4] and in [5] was “inactive” throughout.
With `Cc1cc(O[C@@H](CCC(F)(F)F)c2ccc(C(=O)NCCC(=O)O)cc2)cc(C)c1-c1ccc(C(C)(C)C)cc1`, in [18], the Potency result is “inactive”. Besides, the Z-AUC in assay [19] was 0.000666 (inactive); in assay [19] (setting [22]), 0.0877; in assay [19] (measured here: PEO4 Z-AUC), -0.261.
In the case of `CC(=O)O[C@@H]1C(=O)[C@@]2(C)[C@H](O)C[C@H]3OC[C@]3(OC(C)=O)[C@@H]2[C@H](OC(=O)c2ccccc2)[C@@]2(O)C[C@H](OC(=O)[C@@H](O)[C@@H](NC(=O)c3ccccc3)c3ccccc3)C(C)=C1C2(C)C` (stereo in doubt), the molecule was classed as inactive in assay [11], in assay [20] and in assay [17]. Besides, the activity change, negative = inhibition in [13] (at 17.2 µM (top of the series)) was 6.42% (inactive); in [13] (at 38 µM (top of the series)), 6.57% (inactive). The Potency is > 46 µM (inactive) and > 20.6 µM (inactive) in assay [14]; > 46 µM (inactive) and > 20.6 µM (inactive) in [15]. For the same molecule, the Potency entry in assay [16] was “inactive”.
For `O=C(/C=C/c1ccc2c(c1)OCO2)Nc1cc(S(=O)(=O)N2CCOCC2)ccc1N1CCOCC1`, the Potency result in assay [2], in assay [3], in assay [4] and in [5] was “inactive” throughout.
On to `COc1ncc(Nc2ncc(C(C)N3CCN(S(C)(=O)=O)CC3)cc2-c2nc(C)nc(N)n2)cc1F` (centres undefined), for which the Potency result in assay [21] is “inactive”. In addition, the Z-AUC in assay [19] was 0.314 (inactive); in assay [19] (setting [22]) it was 0.577; in assay [19] (measured here: PEO4 Z-AUC), 0.144.
Take `CCN1/C(=C/C(C)=C/c2sc3ccccc3[n+]2CC)Sc2ccccc21`: the Potency entry in assay [2] and in assay [4] was “inactive” in each case. Further, the activation was 8.04% [at 17.1 µM, percent relative to cAMP agonist control] (inactive) in assay [3] and 12.5% [at 30.8 µM] (inactive) in [6]. For the same molecule, the activity change, negative = inhibition in assay [5] was 12.4% [at 30.8 µM] (inactive).
In the case of `CC1O[C@@H](O[C@H]2C(Oc3cc(O)c4c(=O)cc(-c5ccc(O)cc5)oc4c3)OC(CO)C(O)C2O)C(O)C(O)C1O` (some centres undefined), the Potency result in assay [7] and in assay [8] was “inactive” throughout.
